# Whole data set: some 39,000 sequences, median “fluorescence intensity (a.u.)” near 4,300, cut for the highest 2% near 39,000. What follows is part of a selection rich in the highest values, with near analogues and random picks from the rest.
# Target: T1, OsSMF1 (Oryza sativa, UniProt Q6ZLB0 1-436)
# T1 sequence: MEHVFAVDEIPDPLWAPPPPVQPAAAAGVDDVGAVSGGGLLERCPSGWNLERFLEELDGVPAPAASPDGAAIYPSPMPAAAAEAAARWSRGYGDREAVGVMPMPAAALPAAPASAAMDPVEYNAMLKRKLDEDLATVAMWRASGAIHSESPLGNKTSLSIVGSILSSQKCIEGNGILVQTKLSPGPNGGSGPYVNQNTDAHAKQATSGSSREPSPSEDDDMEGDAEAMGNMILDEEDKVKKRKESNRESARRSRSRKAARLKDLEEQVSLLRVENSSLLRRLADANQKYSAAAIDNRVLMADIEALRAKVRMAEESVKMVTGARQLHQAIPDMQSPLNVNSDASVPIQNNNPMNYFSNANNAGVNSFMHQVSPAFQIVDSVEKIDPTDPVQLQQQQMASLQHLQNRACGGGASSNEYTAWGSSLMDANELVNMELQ
# Assay: protein-binding microarray (RPBM); PBS, 2% BSA, 51.3 ng/ul salmon testes DNA, 50 uM zinc acetate, 200 nM TF, 25 C, 1 h; high values mean tight binding
# Details: protein: recombinant; tags: N-terminal polyhistidine and DsRed monomer fusion (pET32a); chain copies: 2; label: CyDye5-dUTP incorporated in the synthesized complementary strand; 3' TTTTT single-stranded linker to array surface; dsDNA, one strand shown
# In short: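 Polyhistidine-tagged DsRed fusions of transcription factors, joined at the N-terminus, were expressed in E. coli BL21-CodonPlus and isolated on Ni–NTA. They were incubated at 200 nM for 1 h at 25 °C on a custom Agilent array, double-stranded and BSA-blocked, in PBS with 2% BSA, salmon testes DNA and 50 µM zinc acetate. The binding signal is per-feature fluorescence intensity (arbitrary units) read on an Axon 4000B scanner after washing.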
row,Sequence,binding signal
1,CGAGGATTTGAGATCTGAGATGGCACGGACACTAGACAACCGGAGTCACCTAGTGCAG,3440 fluorescence intensity (a.u.)
2,AGCAAAATCTACGCGATGACGCCACGTGACATGACATCGCCGGAGTCACCTAGTGCAG,5840 fluorescence intensity (a.u.)
3,GCAACAGTGTTATGCAACAGTGTCATTCAGTCTCTACACACGGAGTCACCTAGTGCAG,32000 fluorescence intensity (a.u.)
4,CCACCAGCCCGGTGGGATCCCGCCACGTCAGCGTGACCCGCGGAGTCACCTAGTGCAG,22600 fluorescence intensity (a.u.)
5,TCACCGGTCTCATCCCCGTCATATGCATCCTTATCTCCAACGGAGTCACCTAGTGCAG,4020 fluorescence intensity (a.u.)
6,CTGCAGCAAACGACCAGCCATGTCACAGGTTGTGAAGGTCCGGAGTCACCTAGTGCAG,4600 fluorescence intensity (a.u.)
7,TGTGTTCTGCAATGCATAATTGCACCAGTTCTAGTACCTGCGGAGTCACCTAGTGCAG,45300 fluorescence intensity (a.u.)
8,CTGTTGCCTACTCCCTCCTCAATCCTGCAGAAGTTTCTGACGGAGTCACCTAGTGCAG,3240 fluorescence intensity (a.u.)
9,CTTACCATCTCCCCAAGCGGGAGAGTGGACGTCATAATTTCGGAGTCACCTAGTGCAG,45700 fluorescence intensity (a.u.)
10,GATATCATGTAGGAGTAGTAGTTGTTATGTGTGTGGGCTACGGAGTCACCTAGTGCAG,13000 fluorescence intensity (a.u.)
11,CATAGCCTTTTGCATATGCGTCAAGCGTCTATACGATTCGCGGAGTCACCTAGTGCAG,3900 fluorescence intensity (a.u.)
12,CACGGCATCGGCATCGGCAGCCACGCCTCGCGTGGCACGGCGGAGTCACCTAGTGCAG,4720 fluorescence intensity (a.u.)
13,TTAGCCCTTCCTCTCCTGCTTCCGCCCTTCCATGGCAATGCGGAGTCACCTAGTGCAG,46700 fluorescence intensity (a.u.)
14,AATGTAGGCACCATACCATGACTGTTTTCACACATTGTACCGGAGTCACCTAGTGCAG,3580 fluorescence intensity (a.u.)
15,GCAATTCACTCCAGTTCACTTTGCCAGCTTGTCTCTCTGACGGAGTCACCTAGTGCAG,3520 fluorescence intensity (a.u.)
16,TAACACAACTATTTACTCAGCTCACGTGTTTCATTAACAACGGAGTCACCTAGTGCAG,3340 fluorescence intensity (a.u.)
17,ATGTCAGGATGCCACGTCACACCCTTTCTTTCCCCTCCTCCGGAGTCACCTAGTGCAG,45200 fluorescence intensity (a.u.)
18,AGCACTACTCCAACGCAGCAACCAACACGTACCTCCACATCGGAGTCACCTAGTGCAG,6420 fluorescence intensity (a.u.)
19,TGAACCGGCCGGTTTTCATGTGAACCGTGAACCGTAATAACGGAGTCACCTAGTGCAG,3240 fluorescence intensity (a.u.)
20,CTTCTCCTGCATGGCAAGTCGCTGATCACAACTACGCATCCGGAGTCACCTAGTGCAG,3610 fluorescence intensity (a.u.)
21,TTCTCCTCGGCCTCCATGTGCACGTCCATGTGGCGCATGGCGGAGTCACCTAGTGCAG,4220 fluorescence intensity (a.u.)
22,TAGTTATAAAGCACTGTAATTTTAGTTATAAATACAACATCGGAGTCACCTAGTGCAG,3260 fluorescence intensity (a.u.)

row,Sequence,binding signal
1,TATTTTGGAGCGGACGAAGTAATAATATAGTACACGTCGGCGGAGTCACCTAGTGCAG,5310 fluorescence intensity (a.u.)
2,ACCAAATGACATGACTCACTTAGATCCTAATAGGACATCCCGGAGTCACCTAGTGCAG,4400 fluorescence intensity (a.u.)
3,ACCTCCTCCACCTCCATGGCTCACCACCACGTACAGCAAACGGAGTCACCTAGTGCAG,3360 fluorescence intensity (a.u.)
4,GAGTGGAGAAGGCGCGCCACCGTCGCTAGAGCCGATGCTGCGGAGTCACCTAGTGCAG,47700 fluorescence intensity (a.u.)
5,TTTTATTTCATTATATGATCCCATCAAATATAAATTAGCACGGAGTCACCTAGTGCAG,48500 fluorescence intensity (a.u.)
6,CGAGGCGGGGTGCACCTTCATGGTCAGTGGCCCGTGGTTCCGGAGTCACCTAGTGCAG,4270 fluorescence intensity (a.u.)
7,TTTTCCGGATCGAATTGCCACGTAAGCGCCACGTCAATGACGGAGTCACCTAGTGCAG,48300 fluorescence intensity (a.u.)
8,TCCACATGCTAATTTGTGGTGTCAGATACCTGAATACTCCCGGAGTCACCTAGTGCAG,41400 fluorescence intensity (a.u.)
9,GGGCAGATCCGGCGCCCGACGCCGGCGGATCCGCCGTCGTCGGAGTCACCTAGTGCAG,32500 fluorescence intensity (a.u.)
10,ATCTTATGGAATCCTATGAAATTCATATGGAATGCCTAATCGGAGTCACCTAGTGCAG,65000 fluorescence intensity (a.u.)
11,CGTCGACCACCACCACGCTCTTGCCCCTGATGACGCCGTGCGGAGTCACCTAGTGCAG,6870 fluorescence intensity (a.u.)
12,ATAGCATCCTGTACACTCAAGTCATCCCTGACACACACACCGGAGTCACCTAGTGCAG,3850 fluorescence intensity (a.u.)
13,AGAAGAGGGAGACAGAGGATAGAGAGAAGAGGGCACTTCACGGAGTCACCTAGTGCAG,11900 fluorescence intensity (a.u.)
14,ACCTACATGTGCGTAATATTCGTGGACACCAGGATTTAAACGGAGTCACCTAGTGCAG,3510 fluorescence intensity (a.u.)
15,TTGCTAGTTGGTACAAAGTAAGCATGCAACACTTGTATGCCGGAGTCACCTAGTGCAG,42200 fluorescence intensity (a.u.)
16,GGTTGTTCTAACAAATTGTTTATAAAACAATTTGATTTTGCGGAGTCACCTAGTGCAG,3570 fluorescence intensity (a.u.)
17,TCCGTCGCGATTCGCCACCTCGCCCTCGTCTCGTTTTAGCCGGAGTCACCTAGTGCAG,3450 fluorescence intensity (a.u.)
18,GTCAGTCACCGCCCTGTGGGGCCCACCCACCCGCGCCGTCCGGAGTCACCTAGTGCAG,9640 fluorescence intensity (a.u.)
19,CTCACTCGCTTGCGCTTCACCTCGCGGCATCGACTTCCTACGGAGTCACCTAGTGCAG,3630 fluorescence intensity (a.u.)
20,GTCCCCGGCCTCGGCGCGCGGCGAGCACCGTGCCGCCCCACGGAGTCACCTAGTGCAG,24000 fluorescence intensity (a.u.)
21,GAACGGTAGAATGATTATTGCTCCTTCAGTTTTCGAGTAACGGAGTCACCTAGTGCAG,3320 fluorescence intensity (a.u.)

# Source: PMC7819943, “Rice protein-binding microarrays: a tool to detect cis-acting elements near promoter regions in rice”
